# Rows were chosen to be rich in hits. Some 22% of all compounds tested hit in one or more screens of this group.
# CYP2C19 inhib: human CYP2C19 inhibition. P33261. CYP2C19 Supersomes, luciferin-H EGE luminescence, 30 min. inhibition, % at 5 µM. 96,000 tested, 21% active. AID 778;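 active = CYP2C19 inhibition above a set limit at 5 µM in the primary screen, cut at about 50% in these data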;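 also: plate controls were negative control wells for no effect and 2.5 mM tranylcypromine positive control for full effect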
# Target sequence (P33261 whole entry, looked up): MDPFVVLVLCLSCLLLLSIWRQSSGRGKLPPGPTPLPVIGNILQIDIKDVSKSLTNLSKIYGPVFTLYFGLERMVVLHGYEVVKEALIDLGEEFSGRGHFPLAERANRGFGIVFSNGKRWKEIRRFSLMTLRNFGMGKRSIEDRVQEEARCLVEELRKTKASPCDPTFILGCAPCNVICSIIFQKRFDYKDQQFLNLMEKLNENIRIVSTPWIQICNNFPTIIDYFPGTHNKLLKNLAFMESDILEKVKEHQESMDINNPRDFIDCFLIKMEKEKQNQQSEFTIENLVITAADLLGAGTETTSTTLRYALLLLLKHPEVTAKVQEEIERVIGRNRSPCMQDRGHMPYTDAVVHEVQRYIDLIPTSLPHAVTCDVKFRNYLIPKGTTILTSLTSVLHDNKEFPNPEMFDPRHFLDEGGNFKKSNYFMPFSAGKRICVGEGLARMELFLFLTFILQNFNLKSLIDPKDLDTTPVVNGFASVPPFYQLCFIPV
# CYP2C9 inh: blocks human cytochrome P450 2C9; CYP2C9 Supersomes, luciferin-H conversion, luminescence; inhibition, % at 5 µM; 96,000 tested, 20% active;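 active = blocking of liver enzyme CYP2C9 beyond about 50% at 5 µM, limit read from the data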
# Measles CPE: protection of cells from measles virus. Measles virus-infected cells, CPE protection, absorbance. protection (pct of control), % at 4 µM. 140,000 tested, 1.5% active; in the data active = protection mostly above about 24%, no sharp cut-off; inactive = mostly below about 26%
# CYP2C9 activ: CYP2C9 (human) activation | recombinant CYP2C9, luciferin-H conversion, luminescence; active compounds read high; factor 1 = untreated enzyme, 0 = blocked | activation factor at 5 µM | 96,000 tested, 1.4% active | AID 1024;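 active = activation factor of 2 or more for CYP2C9 at a 5 µM dose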;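 also: 0 = sulfaphenazole-blocked wells and 1 = vehicle-only wells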
# CYP2C19 act: increases human CYP2C19 enzyme activity; 96,000 tested, under 10 active; P33261; AID 1025; recombinant CYP2C19, luciferin-H EGE luminescence; active compounds read high; 0 = fully inhibited enzyme, 1 = untreated enzyme; activation factor at 5 µM;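 active = activation factor of at least 2 at 5 µM in the primary screen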;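 also: 0 = wells with 2.5 mM tranylcypromine and 1 = vehicle-only wells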
# Active calls of the source: *; · = no result shown; ! = a repeat was not active.
SMILES,CYP2C19 inhib,CYP2C9 inh,Measles CPE,CYP2C9 activ,CYP2C19 act
COc1ccc2c(c1)OC1(C)CC2C(C(=O)c2ccccc2OC)C(=O)N1 (configuration not stated),·,·,31*,·,·
Cc1ccccc1OCc1nc2c3c(ncn2n1)-c1ccccc1CC31CCCC1,·,·,12,·,·
c1ccc(Nc2ccc3c4c(cccc24)CC3)cc1,·,·,5,·,·
CCOc1ccc(NC(=O)CCNc2c(N3CCCC3)c(=O)c2=O)cc1,24,-15,20,1.2,0.8
CCCc1nnc(NC(=O)CCCC(=O)O)s1,·,·,7,·,·
CCOC(=O)C1C(c2ccccc2)C(C(=O)OCC)C1c1ccccc1 (configuration not stated),·,·,10,·,·
O=C(NC1CCCCC1)c1ccc(CNc2ccccc2)o1,62*,58*,36*,0.4,0.4
CC(C)CC(=O)Nc1nc2c(c(=O)[nH]1)CCCC2,-3,12,6,0.9,1
Cc1nn(-c2ccccc2)c(C)c1C(=O)OCC(=O)N1c2ccccc2NC(=O)C1(C)C,25,46,16,0.5,0.7
O=C(Nc1cccnc1)c1ccc(COCC(F)(F)F)cc1,42,20,32,0.8,0.6
CC(C)(C)c1nc2c(Br)cc(Br)cc2c(=O)o1,·,·,3,·,·
CCn1c(SCC(=O)Nc2cc(C)on2)nnc1-c1cccs1,83*,31,1,0.7,0.2
CC(C)(C)c1nnc(NC(=O)CN2C(=O)C3C4C=CC(C4)C3C2=O)s1 (configuration not stated),-14,-8,14,1.1,1.1
CCC/C(O)=C1\C(=O)CCCC1=NC(C)C(=O)O (configuration not stated),-3,-1,22,1,1
CCOC(=O)C(O)(CC(=O)Nc1cc(F)ccc1C)C(F)(F)F (configuration not stated),·,·,5,·,·
Cc1nc(SCC(=O)NC(=O)NCc2ccccc2)nc(C)c1C,59*,33,7,0.7,0.4
CCOC(=O)CSC1=C(C#N)C(c2ccc(Cl)cc2)C(C(=O)OC)C(=O)N1 (configuration not stated),40,41,13,0.6,0.6
Cc1cc(Cl)ccc1OCCCC(=O)N1CCCc2ccccc21,21,21,5,0.8,0.8
CCOc1ccc2c3c(c(=O)oc2c1OCC)CCCC3,45,-90,9,1.9,0.5
COc1ccc(NC(=O)CC2C(=O)N(c3ccc(Cl)cc3)C(=S)N2CCc2ccncc2)cc1 (configuration not stated),88*,97*,2,0,0.1
CC(C)CC1(C)NC(=O)N(CCN2C(=O)c3ccccc3C2=O)C1=O (configuration not stated),75*,48,5,0.5,0.2
N#C/C(=N\O)c1nc(-c2ccccc2)cs1,33,62*!,2,0.4,0.7
CCC(NC(=O)N(Cc1ccccc1)Cc1ccc2c(c1)OCO2)(C(F)(F)F)C(F)(F)F,100*,94*,5,0.1,0
CCOC(=O)c1nn(-c2ccccc2)c(=O)cc1SC(C)C,2,3,9,1,1
COc1cccc(N2CCN(CC(=O)Nc3nnc(-c4ccccc4)s3)CC2)c1,50*,78*,9,0.2,0.5
SMILES,CYP2C19 inhib,CYP2C9 inh,Measles CPE,CYP2C9 activ,CYP2C19 act
Cc1nn(-c2ccccc2)c2c1C(=O)N(c1ccccc1)C(=O)C(C)(C)C2,14,-3,14,1,0.9
COc1ccc(-c2ccnc3nc(N4CCOCC4)nn23)cc1,17,31,7,0.7,0.8
CCN(C(=O)CSc1ncccc1C(=O)OC(C)C)c1cccc(C)c1,53*,44,-1,0.6,0.5
CN(C)CCCn1c(NCc2ccc3c(c2)OCO3)nc2ccccc21,-2,1,20,1,1
CCC(CC)C(=O)NCCc1ccc(OC)cc1,77*,59*,17,0.4,0.2
N#CCCNCC1(c2ccccc2)CCCC1,16,0,10,1,0.8
Cc1ccc2nc(-c3ccc4c(c3)OCCO4)cc(C(=O)O)c2c1,28,81*,8,0.2,0.7
Cc1ccnc(NS(=O)(=O)c2ccc(NS(=O)(=O)c3cccs3)cc2)n1,·,·,6,·,·
CCCCOC(=O)Nc1cc(OC)c(Cl)cc1OC,98*,61*,9,0.4,0
COc1ccc(NC(=O)C2CCCN(S(=O)(=O)c3cnc[nH]3)C2)cc1 (configuration not stated),37,62*,7,0.4,0.6
CCSC1=C(C#N)C(c2ccccc2OC)CC(=O)N1 (configuration not stated),·,·,2,·,·
COC(=O)NCCOc1nc(N(C)C)nc(N(C)C)n1,0,-2,6,1,1
O=S(=O)(c1ccc(OCC(O)CN2CCC(Cc3ccccc3)CC2)cc1)N1CCOCC1 (configuration not stated),31,30,5,0.7,0.7
CCCn1c(=O)c2c(C(=O)OCC)cc(-c3ccco3)nc2n(CCC)c1=O,30,61*,33,0.4,0.7
COc1ccc(CNC(=O)c2cccc(N3CCCC3=O)c2)cc1,72*,71*,0,0.3,0.3
CCOC(=O)c1sc(NC(=O)c2ccncc2)c(C#N)c1C,·,·,10,·,·
CC#CCCC(=O)N1C=Cc2ccccc2C1C#N (configuration not stated),66*,8,36,0.9,0.3
CN(C)c1nccc(Nc2ccccc2)c1C#N,51*,49,15,0.5,0.5
CCn1c(CNc2cccc(Cl)c2)nnc1SCc1ccccc1,56*,33,3,0.7,0.4
Cc1ccc(NC(NC(=O)c2cccs2)C(Cl)(Cl)Cl)cc1C (configuration not stated),12,56*,4,0.4,0.9
COc1ccc(N2CCN(C(=O)CN(c3ccccc3)S(C)(=O)=O)CC2)cc1,2,12,3,0.9,1
O=C(c1cccs1)N1CCN(c2ncccn2)CC1,33,23,18,0.8,0.7
COc1ccc(C(CNC(=O)c2ccc3c(c2)C(=O)N(CCC(C)C)C3=O)N2CCOCC2)cc1 (configuration not stated),88*,88*,7,0.1,0.1
CC(=O)Nc1ccc(N2S(=O)(=O)c3ccccc3S2(=O)=O)cc1,11,-133,22,2.3*,0.9
CCOc1ccccc1NC(=O)Cc1coc2cc(C)ccc12,95*,90*,7,0.1,0.1
CCN(CC)S(=O)(=O)c1csc(C(=O)NC2CCCCC2)c1,2,62*,12,0.4,1
Cc1cccn2cc(-c3ccc(F)cc3)nc12,67*,38,1,0.6,0.3
Fc1cccc(-c2oncc2-c2nnnn2-c2ccc(Cl)cc2)c1,·,·,12,·,·
COc1cc(C)c(-c2cc(C(=O)O)c(C)o2)cc1C(C)C,6,18,10,0.8,0.9
CCC(C)(C)n1nnnc1C(c1ccc(C)cc1)N(Cc1ccco1)Cc1cccs1 (configuration not stated),-4,90*,2,0.1,1

# Compound activity (PubChem BioAssay)
